Screens as filed in PubChem BioAssay.
Hits are enriched below; roughly 2.7% of the tested compounds scored in any of these assays.
bovine MsrA act = activates bovine MsrA enzyme; purified bovine MsrA, absorbance read-out; activation, % at 10.6 µM; hit rate 0.3% among 360,000; AID 602163; in the data active means activation above about 7.5%;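 further: 0% = vehicle and 100% = reference activator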
rCAG RNA binder = r(CAG) repeat RNA binding; hit rate 1.3% among 370,000; TO-PRO-1 dye displacement fluorescence; inhibition, % at 3 µM; AID 651821;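 active means inhibition above the plate cutoff, the mean of all test compounds on that plate plus 3 SD, cut at about 35% in these data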;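 further: 0% = DMSO alone and 100% = 100 µM mitoxantrone as full dye displacement; higher means more dye released from RNA so lower well fluorescence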
MsrA inhibitor = bovine MsrA inhibition; purified bovine MsrA, absorbance read-out; inhibition, % at 15.5 µM; hit rate 0.75% among 360,000; AID 651718; in the data active means inhibition above about 4.5%;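 further: 0% = vehicle wells with enzyme and 100% = reference inhibitor wells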
NadD inh = blocks S. aureus nicotinate mononucleotide adenylyltransferase; purified NadD enzyme, colorimetric absorbance read-out; inhibition, % at 20 µM; hit rate 0.78% among 360,000; in the data active means inhibition above about 26%
rCAG binder conf = r(CAG) RNA repeat binding, confirmation; shares compounds with rCAG RNA binder; TO-PRO-1 dye displacement fluorescence; inhibition, % at 3 µM; hit rate 70% among 4,300; AID 652065;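 active means inhibition above a per-plate cutoff, the mean inhibition of sample wells plus 3 SD, cut at about 35% in these data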;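 further: loss of TO-PRO-1 fluorescence as compound displaces dye from 1x1 AA loop RNA; 0% = DMSO only wells and 100% = 100 µM mitoxantrone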
DNA CAG counter = disrupts DNA CAG TO-PRO-1 complex, flagging rCAG hits; d(CAG) DNA oligo TO-PRO-1 dye displacement, fluorescence; hit rate 94% among 4,300; shares compounds with rCAG RNA binder; inhibition, % at 3 µM; AID 652068;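 active means inhibition above its plate's cutoff, the mean test-well inhibition plus 3 SD, cut at about 4.8% in these data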;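 further: 0% = DNA dye mix with DMSO and 100% = 100 µM mitoxantrone; hits displace the dye from DNA and so lower well fluorescence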
dCAG dye DR = disrupts DNA CAG TO-PRO-1 complex in dose response; AID 686960; DNA CAG/GTC duplex TO-PRO-1 dye displacement fluorescence; shares compounds with rCAG RNA binder; hit rate 20% among 250; IC50, µM; in the data active means IC50 below about 10 µM
Numbers without * were called inactive; i = inactive; x = no result given.

SMILES	bovine MsrA act	rCAG RNA binder	MsrA inhibitor	NadD inh	rCAG binder conf	DNA CAG counter	others
CS(=O)(=O)c1ccc2nc(NC(=O)c3cccc(NS(=O)(=O)c4ccc(F)c(F)c4)c3)sc2c1	-2	59*	1	18	60*	25*
Cc1nn(-c2ccc(F)cc2)c(Cl)c1/C=C(/CC(=O)O)c1nc2ccccc2s1	-3	51*	2	6	43*	13*
C[C@@H]1CC=C[C@H]2[C@H]1C(=O)N(Cc1ccccc1)[C@H]2c1ccc(-c2cc3ccccc3s2)cc1F	-1	8	1	8	x	x
COCCNC(=O)/C(C#N)=C/c1cccc(/C=C(\C#N)C(=O)NCCOC)c1	-2	1	-1	-6	x	x
C/C(CC(=O)N1CCN(C=O)CC1)=N\NC(=O)c1cc2ccccc2cc1O	1	53*	1	6	22	9.2*
CC(C)C[C@H]1CNC(=O)C(=O)N1CC1CCN(CCC(C)c2ccccc2)CC1 (stereo partly specified)	4	-2	0	-7	x	x
CCOC(=O)CCC(=O)Nc1ccc(S(=O)(=O)N2CCc3ccccc32)cc1	-2	8	1	2	x	x
O=C(CCN1C(=O)/C(=C\c2ccco2)SC1=S)Nc1ccc(C(=O)O)c(O)c1	-9	86*	1	40*	79*	37*
NC(=O)C1CCN(c2nc3ccccc3nc2NS(=O)(=O)c2ccc(Br)cc2)CC1	-10	29	1	6	x	x
CC1=CCC(C(=O)O)C(C(=O)Nc2ccc(-c3nc4ccc(C)cc4s3)cc2)C1 (stereo unspecified)	-7	67*	3	10	73*	36*
COc1cccc(CNC(=O)c2ccc(NC(=O)CC3SC(N4CCCC4)=NC3=O)cc2)c1 (stereo unspecified)	-4	3	0	8	x	x
O=C(O)Cn1nnc(-c2ccc(OCc3ccccc3Cl)cc2)n1	x	39*	-1	x	26	3
C[C@H](O)[C@@H]1CN2CCc3c([nH]c4ccc(-c5ccc6c(c5)OCO6)cc34)[C@@H]2C[C@@H]1N(C)C(=O)NC1CCCCC1	-2	7	0	18	x	x
O=C(O)c1cccc2c1C(=O)c1ccc(-c3ccc(OC(F)(F)F)cc3)cc1S2(=O)=O	-2	69*	3	4	60*	16*
CN(CC(=O)Nc1cc(Cl)cc(Cl)c1)Cc1cccs1	-6	4	0	-4	x	x
COc1ccc(OC)c(NC(=O)C(CC(=O)O)Cc2ccc(Cl)cc2)c1 (stereo unspecified)	-1	12	-1	-1	x	x
CC(NC(=O)COC(=O)C1=NN(c2ccccc2)C(=O)CC1)c1ccccc1 (stereo unspecified)	-8	-3	0	-1	x	x
CCC(Sc1nc2ccsc2c(=O)n1Cc1ccc(C(=O)O)cc1)C(=O)Nc1ccc(Cl)cc1 (stereo unspecified)	-3	72*	0	21	70*	34*	dCAG dye DR=i
CCC1SC2=NC(C)=C(C(=O)OCCOC)C(/C=C/c3ccccc3OC)N2C1=O (stereo unspecified)	-4	-2	0	5	x	x
Cc1ccc(C)c(-c2cc(C(=O)Nc3nccs3)c3ccccc3n2)c1	-3	7	0	14	x	x
O=C(Nc1cc(Cl)ccc1O)c1cc(-c2ccco2)on1	-2	46*	0	10	18	12*
CC(=O)C1(O)CCC2C3CC(C)C4=CC(=O)C=CC4(C)C3(F)C(O)CC21C (stereo unspecified)	-3	2	-1	1	x	x
Cc1ccccc1-c1nc2cc(NC(=O)C3CC3)ccc2o1	-3	-1	2	-3	x	x
COc1ccc(S(=O)(=O)N(C(C)=O)c2ccc3oc(=O)sc3c2)cc1	6	44*	-1	-4	10	6.0*
C/C(=N\NC(=O)c1cc2ccccc2cc1O)c1cc2ccccc2o1	-9	50*	1	49*	40*	15*
SMILES	bovine MsrA act	rCAG RNA binder	MsrA inhibitor	NadD inh	rCAG binder conf	DNA CAG counter	others
O=C(CCN1C(=O)/C(=C/c2ccco2)SC1=S)Nc1ccc(C(=O)O)c(O)c1	-4	90*	0	3	73*	33*	dCAG dye DR=5.3*
CC(C)(C)c1ccc(/C=N/Nc2ccc(C(=O)O)cc2)cc1	-4	39*	3	5	36*	8.8*
COc1cc(NC(C)CCCNC(C)C)c2ncccc2c1OC (stereo unspecified)	-2	3	0	-3	x	x
CCN(CC)C(=O)C1=C(C)N(CCC2=CCCCC2)C(=O)C(CC(=O)NCCc2ccccn2)C1 (stereo unspecified)	-1	-1	-1	5	x	x
Cc1cc(N2C(=O)C(O)=C(C(=O)c3cc4ccccc4o3)C2c2ccc(Br)cc2)no1 (stereo unspecified)	-7	34	0	11	x	x
Cc1ccc2nc(-c3ccc(NC(=O)c4ccco4)cc3)[nH]c2c1	-5	x	x	3	x	x
O=C(CSc1nnc(SCc2ccccc2)s1)NNC(=S)Nc1ccccc1	0	43*	1	2	52*	18*	dCAG dye DR=>30
COc1ccc(NC(=S)N2CCCC2)c(OC)c1	-6	-3	0	-4	x	x
CCCCOc1ccc(S(=O)(=O)NC(=O)C2(C)CCN2C(=O)Cc2ccccc2Cl)cc1 (stereo unspecified)	-2	44*	0	-2	38*	9.1*
CCOc1ccc(-c2cccc(NS(=O)(=O)c3cc([N+](=O)[O-])ccc3C)c2)nn1	-2	38*	1	5	43*	13*
O=C(O)c1cccc(NN=C2c3ccccc3-c3ccccc32)c1	-4	87*	2	-2	81*	47*
COc1cccc(-n2c(SCc3cc(=O)oc4cc(O)c(O)cc34)nc3ccccc3c2=O)c1	-7	65*	1	65*	70*	33*
CCOC(=O)c1ccc(Nc2ccc(C(C)=O)cc2)cc1	-5	3	1	-7	x	x
CCOc1ccc2nc(S(=O)(=O)NC(=O)C3(C)CCN3C(=O)CCc3cccs3)sc2c1 (stereo unspecified)	0	38*	-1	-2	37*	9.9*
CC(C)[C@@H]1CC2=C(C(=O)OC(C)(C)O2)[C@H](CCc2ccccc2)O1	-1	-1	-1	5	x	x
Cc1ccc(S(=O)(=O)NC(=O)C2(C)CCN2C(=O)c2ccccc2CCc2ccccc2)cc1 (stereo unspecified)	-2	48*	0	4	48*	14*
CCCCN(CCCC)c1ccc(C(=O)c2ccccc2C(=O)O)c(O)c1	-14	72*	3	12	57*	21*
COc1ccccc1CN1[C@@H](CC(C)=O)c2cc(C(F)(F)F)ccc2S1(=O)=O	-2	-5	0	-3	x	x
COc1ccc(-c2csc(/C(C#N)=C/Nc3ccc4c(c3)OCCO4)n2)cc1	-5	2	-1	9	x	x
CCOc1ccc(-n2c(SCC(=O)Nc3ccc(S(=O)(=O)Nc4cc(C)nc(C)n4)cc3)nnc2-c2ccncc2)cc1	x	20	x	x	x	x
COc1ccc(CCNC(=O)CSc2nc3[nH]c(=O)cc(O)c3s2)cc1	-9	22	2	-1	x	x
O=C(O)C/C(=C\c1ccc(N2CCOCC2)c([N+](=O)[O-])c1)c1nc2ccccc2s1	-1	45*	3	7	41*	16*
